Out of some 2,400 compounds screened, about 750 (31%) were called active. This is one part of the list. A number with no mark means an inactive call.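 How the source made its calls: active means median signal gain over dofetilide-blocked control wells reaching their mean plus 3 SD, so readout 1 at least 0; inactive means the rest.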

Chain of Voltage-gated inwardly rectifying potassium channel KCNH2 (Homo sapiens) (Q12809 whole entry, looked up): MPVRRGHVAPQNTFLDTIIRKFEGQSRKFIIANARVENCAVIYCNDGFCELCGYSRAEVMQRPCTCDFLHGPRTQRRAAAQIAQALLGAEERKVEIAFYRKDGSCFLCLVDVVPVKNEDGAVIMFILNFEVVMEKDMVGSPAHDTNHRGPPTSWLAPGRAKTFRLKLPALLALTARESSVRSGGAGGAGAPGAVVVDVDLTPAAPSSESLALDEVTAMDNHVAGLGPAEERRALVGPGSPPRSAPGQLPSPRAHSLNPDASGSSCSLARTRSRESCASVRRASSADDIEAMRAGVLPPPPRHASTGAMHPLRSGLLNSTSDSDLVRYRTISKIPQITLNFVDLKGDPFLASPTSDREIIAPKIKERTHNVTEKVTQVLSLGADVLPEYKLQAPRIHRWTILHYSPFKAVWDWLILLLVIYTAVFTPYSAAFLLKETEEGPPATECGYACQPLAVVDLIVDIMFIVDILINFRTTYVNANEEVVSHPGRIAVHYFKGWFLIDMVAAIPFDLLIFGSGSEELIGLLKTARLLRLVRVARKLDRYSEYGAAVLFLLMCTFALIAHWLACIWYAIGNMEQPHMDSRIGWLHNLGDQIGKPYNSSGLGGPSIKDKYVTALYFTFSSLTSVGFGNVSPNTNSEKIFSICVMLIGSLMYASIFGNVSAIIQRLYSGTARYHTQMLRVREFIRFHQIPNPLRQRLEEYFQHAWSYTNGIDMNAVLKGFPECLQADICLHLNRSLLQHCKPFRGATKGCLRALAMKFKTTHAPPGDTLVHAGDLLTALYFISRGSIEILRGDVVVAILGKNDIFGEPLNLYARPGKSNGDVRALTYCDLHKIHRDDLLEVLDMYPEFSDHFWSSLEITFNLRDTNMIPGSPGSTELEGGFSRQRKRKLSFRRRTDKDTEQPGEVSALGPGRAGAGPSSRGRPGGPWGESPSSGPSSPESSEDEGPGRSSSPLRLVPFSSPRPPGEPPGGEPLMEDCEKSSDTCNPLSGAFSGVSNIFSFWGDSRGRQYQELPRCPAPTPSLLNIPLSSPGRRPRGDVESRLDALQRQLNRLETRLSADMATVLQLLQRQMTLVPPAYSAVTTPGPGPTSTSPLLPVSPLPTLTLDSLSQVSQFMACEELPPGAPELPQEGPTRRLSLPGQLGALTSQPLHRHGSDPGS

This assay concerns the target Voltage-gated inwardly rectifying potassium channel KCNH2 (Homo sapiens) (UniProt Q12809). Kind of assay: modulators restoring hERG flux under dofetilide – cell-based, thallium flux, duplicate retest, dofetilide IC70, confirmation (AID 1835). Conditions: hERG cell line, FluxOR thallium flux, dofetilide-blocked; at 10 µM; stronger effect = higher value.
Consider `O=C1CSC(=S)N1/N=C/c1cc(Br)ccc1O`, for which the activity increase over dofetilide control, less the hit threshold is 7% (active).
Take `COc1cc(/C=C2/OC(=O)c3cc([N+](=O)[O-])ccc32)cc(OC)c1OC`: the activity increase over dofetilide control, less the hit threshold is -10%.
As for `Cc1cccc(/C=N/Nc2ccc3ccccc3n2)c1`, the figure is -3%; as for `Cc1ccc(S(=O)(=O)Nc2ccc(O)c3ccccc23)c(C)c1`, 5% (active); as for `C=CCn1c(O)c(N=NC(=S)Nc2ccc(OC)cc2)c2ccccc21`, 4% (active).
As for `CCN1C(=O)/C(=C/N2CCc3ccccc32)SC1=S`, the figure is -9%; as for `C=Cc1ccc(Cn2c(=O)n(CCCOC)c(=O)c3sccc32)cc1`, -14%; as for `C=CCNC(=S)Nc1sc2c(c1C(=O)OCC)CC(C(C)C)OC2` (centres undefined), -4%.
The value for `COc1cc(NC(=O)c2ccccc2)c(OC)cc1NC(=O)Cc1ccc(Br)cc1` was 12% (active); that for `CC(Oc1ccc(Br)cc1)c1nc2c3ccccc3nc(=S)n2[nH]1` (centres undefined) was 0%.
On to `Cc1ccc(S(=O)(=O)N2C(=O)/C(=C3\SC(=S)NC3=O)c3ccccc32)cc1`, for which the activity increase over dofetilide control, less the hit threshold was -6%.
Regarding `COc1cc(/C=C/C(=O)N[C@@H](Cc2c[nH]c3ccccc23)C(=O)O)ccc1O`, the activity increase over dofetilide control, less the hit threshold is -8%.
As for `CCOC(=O)C1C(c2ccccc2)C(C(=O)OCC)C1c1ccccc1` (centres undefined), the figure is -6%; as for `N=C1S/C(=C\c2ccc(-c3cccc(Cl)c3)o2)C(=O)N1c1nccs1`, 50% (active); as for `O=C(NC(=S)Nc1nc2ccc(F)cc2s1)c1ccco1`, 65% (active).
The value for `COc1cc(S(=O)(=O)n2cnc(C)c2)ccc1Cl` was -20%.
For the compound `Cc1cc(NC(=O)/C(C#N)=C/c2ccco2)n(-c2ccccc2)n1`, the activity increase over dofetilide control, less the hit threshold is -12%.
`COC(=O)c1sc(NC(=S)NC(=O)c2ccccc2C)nc1C`: the activity increase over dofetilide control, less the hit threshold was 26% (active).
Consider `Brc1ccc(C2=CC(c3ccco3)n3nnnc3N2)cc1` (centres undefined), for which the activity increase over dofetilide control, less the hit threshold is -13%.
As for `CCC(=O)N1CCCc2ccccc21`, the figure is -8%; as for `C=CCN(CC=C)C(=S)NC(=O)c1ccc(C)c(Br)c1`, 100% (active); as for `CC1c2nc3ccccc3n2C(CC(=O)NCCCN2CCOCC2)C(=O)N1Cc1ccccc1` (centres undefined), -8%.
The value for `CCCc1nc(SCC(=O)Nc2cc(C)on2)c2ccccc2n1` was -10%; that for `CCOc1ccc(C(C)NC(=S)NC2CCCCC2)cc1` (centres undefined) was -9%.
Regarding `C/C(=N\NC(=O)CSc1nc2ccccc2o1)c1ccc(O)cc1`, the activity increase over dofetilide control, less the hit threshold is -15%.
With `CCCCNC(=O)c1onc(CSc2nc3ccccc3[nH]2)c1C(=O)NCCCC`, the activity increase over dofetilide control, less the hit threshold is -12%.
On to `O=[N+]([O-])c1ccc(O)c2ncccc12`, for which the activity increase over dofetilide control, less the hit threshold is -8%.
As for `CCC(NS(=O)(=O)c1cn(C)nc1C)c1ccccc1` (centres undefined), the activity increase over dofetilide control, less the hit threshold is -8%.
The value for `C=CCNC(=S)N/N=C(\C)c1ccc(OC)cc1` was -4%.
The value for `COC(=O)c1ccc(C(=O)NC(=S)Nc2nc3c(s2)CC(C)CC3)cc1` (centres undefined) was -10%; that for `CCOC(=O)c1sc(NN=C(C(=O)OC)C(=O)OC)c(C(=O)OCC)c1C` was 19% (active).
As for `S=C(NCCc1ccccc1)N/N=C/c1c(Cl)cccc1Cl`, the figure is -12%.
As to `CCCN(Cc1ccccc1)C(=S)NC(=O)c1ccccc1[N+](=O)[O-]`, the activity increase over dofetilide control, less the hit threshold was 52% (active).
As for `O=C(NC1CCCC1)c1ccc(Br)o1`, the figure is -5%; as for `Cc1cc(N2C(=O)C(O)=C(C(=O)c3cccs3)C2c2ccccc2)no1` (centres undefined), -11%.
The value for `CCCc1cc(C(=O)NNC(=S)Nc2cccc(C)c2)cs1` was -22%.
As for `Cc1ccc(-c2c(=O)n(O)c3ccccc3[n+]2[O-])cc1`, the figure is 52% (active); as for `NC(=O)C1CCN(C(=O)CCC(=O)c2ccc(F)cc2)CC1`, -4%; as for `O=C(CC1NC(=O)NC1=O)Nc1ccccc1` (centres undefined), -19%.
With `O=C(/C=C/c1ccccc1)c1cc(Br)ccc(=O)c1O`, the activity increase over dofetilide control, less the hit threshold is 19% (active).
As for `CCOc1ccc(NC(=O)C2C(C(=O)O)C3(Cl)C(Cl)=C(Cl)C2(Cl)C3(Cl)Cl)cc1` (centres undefined), the figure is -8%; as for `CCn1c(=S)[nH]c2c(c1=O)C(C)(C)Cc1ccccc1-2`, 26% (active).
As for `Cc1ccc(-c2csc(=S)[nH]2)cc1`, the figure is 95% (active).
As for `COc1cc(NC(=O)c2ccccc2OCc2ccccc2)cc(OC)c1OC`, the figure is -16%; as for `COc1ccc(C(=O)NC(=S)N2CCC(C)CC2)cc1`, -11%; as for `CCOc1cccc(C(=O)Nc2ccc3[nH]ncc3c2)c1`, -18%.
Regarding `COc1cc(/C=C2/SC(=S)N(CC(=O)O)C2=O)ccc1OCC(=O)Nc1ccc(C)c(C)c1`, the activity increase over dofetilide control, less the hit threshold was 89% (active).
As for `O=C(NC(=S)Nc1ccccc1Cl)c1csnn1`, the figure is 79% (active); as for `COc1ccc(-c2nc(=S)c3ccc4ccccc4c3[nH]2)cc1`, 76% (active); as for `CCOC(=O)c1c(NC(=S)NC)sc2c1CC(C)(C)SC2`, 79% (active).
On to `Cc1ccc([N+](=O)[O-])c2c1C(N1CC(C)OC(C)C1)C(C)(C)O2` (centres undefined), for which the activity increase over dofetilide control, less the hit threshold is -24%.
As for `CCc1nc(C)ccc1OCC(=O)N1CCc2c([nH]c3ccccc23)C1c1ccccn1` (centres undefined), the figure is -24%; as for `C=CCc1cc(Cl)ccc1OCCOCCN(C)C`, -19%; as for `O=C(NC(=S)Nc1ccccc1F)c1ccc(Br)o1`, 43% (active).
